Compound activity as filed in PubChem.
Sampled rows, rich in hits. Any-hit rate of the full collection: about 3.8%.
TGFb SMAD3 inh – TGF-b pathway inhibition; HepG2 CAGA-GFP TGF-b/SMAD3 reporter, GFP fluorescence, 18 h; TGF-beta stimulated, 500 pg/mL final; Potency, µM (titrated, usually from 46.1 µM), for inactives: at the top dose activity, negative = inhibition, actives largely listed as inhibitors; 1.2% of 410,000 active; further: on the % scale 0 is the no-effect control and ±100 the full control effect; nearly all actives have a fitted effect of over 65% in size
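Inhibition was scored as loss of TGF-beta-induced (500 pg/mL final, 18 hours, 37 degrees C) GFP in HEPG2 cells carrying a CAGA-GFP reporter, in DMEM with 1% FBS. Well GFP was summed per cell; Activity was normalised to unstimulated and stimulated DMSO wells, then concentration-response fitting.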
HT1080NT lethal – kills 2HG-producing HT-1080-NT fibrosarcoma cells. Potency, µM (highest dose often 46.1 µM), for the others: at the highest dose activity, negative = less viability, usual class: cytotoxic. 1.6% of 360,000 active. HT-1080-NT fibrosarcoma viability, CellTiter-Glo ATP luminescence, 48 h;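 further: NT is the 2HG producing partner of a matched IDH1 knockdown line; 0% = DMSO-treated cells and -100% = media-only wells without cells; nearly all actives have a fitted effect of over 55% in size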
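Toxicity toward the 2HG-producing NT line was scored as %Activity, normalised to DMSO and no-cell wells, from CellTiter-Glo luminescence after 48 hours' treatment.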
HepG2 viability – kills HepG2 cells in TGF-b inhibitor counter-screen; HepG2 CAGA-GFP viability, ATP luminescence, 18 h; Potency, µM (series often up to 46.1 µM), for the others: top-dose activity change, negative = cytotoxicity, usual class: cytotoxic; 0.76% of 410,000 active; AID 588856
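CellTiter-Glo luminescence gave cytotoxicity after 18 hours at 37 degrees C. The cells were HepG2 CAGA-GFP in 1% FBS DMEM, stimulated with 500 pg/mL TGF-beta after compound addition. %Activity was normalised to no-cell wells (complete cell-killing) and DMSO (no toxicity), and curves were fitted and classified.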
S2 tox – cell viability loss in ATXN counter-screen; S2 cells (HEK-293 line with an ATXN2-luciferase reporter) viability, CellTiter-Fluor protease fluorescence, 24 h; Potency, µM (highest dose often 56.7 µM), usual class: cytotoxic; 0.49% of 400,000 active; AID 651635; further: nearly all actives have a fitted effect of over 40% in size
ATXN2 expr inh – inhibitors of ATXN2 expression | AID 1745845 | Potency, µM (doses to about 57 µM), for the others: at the highest dose activity change, negative = inhibition, hits mostly inhibitors | 0.72% of 360,000 active | HEK-293 ATXN2-luciferase reporter, luminescence, 24 h; further: on the % scale 0 is the no-effect control and ±100 the full control effect; nearly all actives have a fitted effect of over 55% in size
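ATXN2-luciferase reporter cells (luciferase flanked by upstream and downstream ATXN2 gene portions) were treated 24 h at 37 °C with compounds at up to 57 uM. SteadyGlo luminescence gave expression; GF-AFC fluorescence gave viability.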
HT1080 IDH1KD tx – kills HT-1080 cells with IDH1 knockdown; 2% of 360,000 active; HT-1080 IDH1 knockdown viability, ATP luminescence, 48 h; Potency, µM (top dose mostly 46.1 µM), inactives show at the top dose activity, negative = toxicity, usual class: cytotoxic; AID 686971;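 further: 0% = DMSO wells and -100% = cell-free medium wells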
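Knockdown cells (IDH1KD HT-1080) received compounds 2 h after plating at 750 cells/well and were kept 48 h at 37 °C in 5% FBS RPMI. A CellTiter-Glo luminescence read gave % activity for curve fitting.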
* = called active by the depositor; i = inactive; u = inconclusive; x = no result given; ! = a repeat was not active; [ ] = remark or other dose. The call rests on the fitted dose curve; in most records, active means well fitted curve in the direction sought with a large enough effect; inconclusive means small, poorly fitted or top-dose-only effect, or another doubt; inactive means no such curve, though single readings can be large; an effect the other way counts as inactive or inconclusive. Potency means the concentration at half of the fitted maximal effect.

SMILES	TGFb SMAD3 inh	HT1080NT lethal	HepG2 viability	S2 tox	ATXN2 expr inh	HT1080 IDH1KD tx
OCC1OC(n2cnc3c(=S)nc[nH]c32)CC1O (configuration not stated)	-4%	-18%	-9%	i	0%	u
Cc1cccc(C(=O)Nc2cccc(OCc3cc(=O)n4c(C)csc4n3)c2)c1	-15%	x	-10%	i	-5%	x
FC(F)(F)c1cccc(Cn2c3[n+](c4ccc(C(F)(F)F)cc42)CCCCC3)c1	-3%	-22%	8%	i	-27%	-21%
Cc1cc2nc(-c3ccc(SCC(=O)N4CCc5ccccc54)nc3)[nH]c2cc1C	u	-10%	-10%	18µM*	u	0%
CN(C)c1ccc(/C=C2\C=Cc3ccccc32)cc1N	-20%	x	-35%	x	x	x
CNC(=S)N/N=C(\C)c1ccc(Cl)c(Cl)c1	-14%	-3%	-1%	i	-8%	-3%
C#CCOCCOCCOCCNc1nc(N2CCN(C(=O)CCCCCCCCCCNC(=O)[C@H](CCCCN)n3cc(CCO)nn3)CC2)nc(N2CCN(C(=O)CCCCCCCCCCNC(=O)[C@H](CCCCN)n3cc(CCO)nn3)CC2)n1	u	-6%	-24%	u	-8%	-2%
O=C(NCc1cccnc1)C1Cc2c(-c3ccc(Cl)cc3)ccnc2O1 (configuration not stated)	13%	5.8µM*	-13%	i	-23%	18µM*
Cc1ccc(-c2nc(NCCN(C)C)c3ccccc3n2)cc1	u	u	-12%	i	-30%	21µM*
COc1ccc(/C=C/C(=O)Nc2nc(-c3cccs3)ns2)cc1OC	-39%	x	-48%	x	x	x
CCCC(=O)Nc1ccc(C(=O)n2nnc3ccccc32)cc1	-6%	11%	10%	i	4%	7%
CCCn1ccc2c(OCC(=O)Nc3ccc(NC(C)=O)cc3)cccc2c1=O	7%	-3%	-12%	i	-1%	-1%
Cc1c(C(=O)OC2CCCCC2)[nH]c2c1C(=O)CC(c1ccccc1)C2 (configuration not stated)	36%	x	7%	i	5%	x
COc1ccc(Br)cc1C(C[N+](=O)[O-])c1c(N)n(C)c(=O)n(C)c1=O (configuration not stated)	10µM*	u	16µM*	x	x	u
Cc1cccnc1Nc1nc(-c2ccccn2)cs1	u	1.3µM*	-10%	x	u	1µM*
CC(C)Cc1ccc(C(C)C(N)=NCCc2ccccc2)cc1 (configuration not stated)	u	16µM*	18µM*	u	u	18µM*
O=C(Nc1ccc2c(c1)OCO2)c1cc(-c2ccc(O)cc2)on1	1%	2.1µM*	-21%	i	11%	2.1µM*
CCCc1ccc(-c2cc(NC(=O)CSc3nnc(N)s3)n(-c3ccccc3)n2)cc1	u	16µM*	-17%	i	86%	u
COc1ccc(/C=N/NC(=O)COc2ccccc2-c2ccccc2)cc1	u	2.3µM*	-83%	u	-38%	0.82µM*
CCC(CC)=NNc1cccc([N+](=O)[O-])c1	-4%	-23%	-1%	u	-20%	u
CCN1/C(=C/c2ccc3cc(C)ccc3[n+]2CC)Sc2ccccc21	132%	5.8µM*	-84%	x	x	12µM*
OC(Br)C(O)C(O)N1CCCc2ccccc21 (configuration not stated)	-22%	x	-10%	x	x	x
C#CCOCCOCCOCCNc1nc(N2CCN(C(=O)CCCCCCCCCCNC(=O)Cn3cc(C[C@@H](C)O)nn3)CC2)nc(N2CCN(C(=O)CCCCCCCCCCNC(=O)Cn3cc(C[C@@H](C)O)nn3)CC2)n1	3%	u	-8%	u	u	u
COC(=O)c1ccc(N2CCOCC2)c(NC(=O)Nc2cccc(OC)c2)c1	-10%	-7%	-10%	u	32µM*	-1%
CCc1cccc(CC)c1NC(=O)N1Cc2[nH]nc(NC(=O)c3ccc(N4CCN(C)CC4)cc3)c2C1	x	x	x	x	-1%	x
SMILES	TGFb SMAD3 inh	HT1080NT lethal	HepG2 viability	S2 tox	ATXN2 expr inh	HT1080 IDH1KD tx
COc1cc2ccccc2cc1C(=O)Nc1ccc(N2CCN(C)CC2)cc1	-14%	u	13µM*	x	x	u
CC(=O)c1cccc(NC(=O)Nc2cnn(Cc3ccc(Cl)cc3Cl)c2)c1	u	u	-21%	i	-26%	14µM*
Cc1ccc(C(=O)N/C(=C\c2ccc(-c3ccc(Br)cc3)o2)C(=O)NCCCN(C)C)cc1	7.1µM*	u	4.5µM*	32µM*	10µM*	23µM*
O=C(NCc1ccc2c(c1)CCN2C(=O)c1ccc(F)cc1)c1ccc(Br)o1	40%	x	2%	x	x	x
COc1ccccc1/C=C/C(=O)c1cc(Br)ccc1OC(=O)c1ccco1	u	18µM*	-88%	u	u	21µM*
CN(Cc1cnc2nc(N)nc(N)c2n1)c1ccc(C(=O)NC(CCC(=O)O)C(=O)O)cc1 (configuration not stated)	-27%	0.23µM*	0.28µM*	i	u	0.0065µM*
O=C(Nc1ccc(S(=O)(=O)N2C[C@@H]3C[C@@H](C2)c2cccc(=O)n2C3)cc1)c1ccc(F)cc1	-6%	13%	-4%	i	1%	0%
Cc1ccc(Cc2c(-c3ccc(F)cc3)nc3cc(C)ccn23)cc1	u	-11%	-37%	28µM*	-26%	-27%
CCn1cc2nc(SCC(=O)Nc3ccc(OC)cc3OC)n(Cc3ccc(OC)cc3)c(=O)c2n1	-2%	3.7µM*	2%	u	-12%	5.2µM*
O=C(Cn1cc([N+](=O)[O-])nc1[N+](=O)[O-])N1CCN(c2ccccc2)CC1	u	-21%	-108%	i	-6%	26µM*
CCCN(CCC)S(=O)(=O)c1ccc2c(c1)N(CC(=O)NC(C)c1ccccc1)C(=O)CS2 (configuration not stated)	-31%	x	-4%	x	x	x
CC[C@@H]1CC=C[C@H]2[C@H]1C(=O)N(Cc1ccccc1)[C@H]2c1ccoc1	13µM*	u	-33%	x	u	u
COCc1nnc(NC(=O)c2ccc(S(=O)(=O)N3CCCc4ccccc43)cc2)o1	-1%	15µM*	-20%	i	-17%[11.3 µM]	21µM*
COc1ccc(CN2CC[C@H]3C=CC[C@@H](C(=O)Nc4ccc(Cl)c(C(F)(F)F)c4)[C@H]3C2=O)cc1OC	11µM*!	-9%	-14%	u	-19%	-11%
COc1ccc(C(=O)/C=C/c2ccccc2)c(OC)c1	u	-25%	-57%	u	u	u
O=[N+]([O-])c1cccc(N/N=C/c2cc([N+](=O)[O-])ccc2O)c1	-3%	23µM*	1%	i	45%[11.3 µM]	15µM*
CC(=O)c1ccc(NC(=O)C(Cc2ccccc2)NS(=O)(=O)c2ccc3c(c2)CCC(=O)N3)cc1 (configuration not stated)	u	x	4%	i	-6%	x
O=C(c1ccccc1F)N1N=C(C(F)(F)F)CC1(O)c1ccccc1 (configuration not stated)	-19%	-5%	-18%	u	x	-7%
